Compound activity as filed in PubChem BioAssay.
Compounds with a hit are over-represented: about 1.3% of the library has one in this group of screens.
UBC13 polyUb = inhibitors of human UBC13 polyubiquitin chain formation; TR-FRET; inhibition, % at 20 µM; P61088; 330,000 tested, 0.47% active; in the data active = inhibition above about 45%, passing the limit was not always enough
MIN6 prolif = MIN6 beta-cell proliferation induction. MIN6 cells proliferation, ATPlite luminescence, 48 h; cells starved in 0.2% serum; 100% = growth in 10% serum. proliferation, % at 10 µM. 330,000 tested, 0.29% active. AID 2380;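 active = compounds whose signal lies at least 3.5 SD above the mean of all wells on their plate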;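 also: 0% = DMSO-treated cells in low-serum medium and 100% = 10% serum control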
RAD52 inh = inhibitors of human RAD52 DNA annealing; inhibition, % at 18.7 µM; P43351; AID 651710; recombinant RAD52 DNA annealing, FRET fluorescence; 360,000 tested, 0.46% active;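 active = every replicate showing at least 50% inhibition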
DNA FID counter = displaces DNA intercalator in HCV helicase counter-screen | 290,000 tested, 0.17% active | DNA fluorescent intercalator displacement, fluorescence | inhibition, % at 7.9 µM; in the data active = inhibition above about 37%;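 also: 0% = vehicle and 100% = reference compound; higher means more ethidium bromide displaced from hairpin DNA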
PREPL inhibitor = inhibits the human prolyl oligopeptidase-like enzyme | Q4J6C6 | recombinant PREPL, fluorescence polarization activity-based probe | inhibition, % at 5.96 µM | 320,000 tested, 0.68% active;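 also: 0% = enzyme with DMSO and 100% = wells lacking enzyme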
RAD54 branch = RAD54 (human) branch migration inhibition. Q92698. AID 602329. 360,000 tested, 0.14% active. inhibition, % at 10.4 µM. RAD54 Holliday junction branch migration, FAM/BHQ fluorescence;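 active = mean normalized replicate activity at least 40 and at least half of replicates scoring 40 or more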;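 also: 0% = median of neutral control wells and 100% = median of positive control wells; inhibitors cause a drop in the FAM fluorescence signal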
Target sequence (Q92698 whole entry, looked up): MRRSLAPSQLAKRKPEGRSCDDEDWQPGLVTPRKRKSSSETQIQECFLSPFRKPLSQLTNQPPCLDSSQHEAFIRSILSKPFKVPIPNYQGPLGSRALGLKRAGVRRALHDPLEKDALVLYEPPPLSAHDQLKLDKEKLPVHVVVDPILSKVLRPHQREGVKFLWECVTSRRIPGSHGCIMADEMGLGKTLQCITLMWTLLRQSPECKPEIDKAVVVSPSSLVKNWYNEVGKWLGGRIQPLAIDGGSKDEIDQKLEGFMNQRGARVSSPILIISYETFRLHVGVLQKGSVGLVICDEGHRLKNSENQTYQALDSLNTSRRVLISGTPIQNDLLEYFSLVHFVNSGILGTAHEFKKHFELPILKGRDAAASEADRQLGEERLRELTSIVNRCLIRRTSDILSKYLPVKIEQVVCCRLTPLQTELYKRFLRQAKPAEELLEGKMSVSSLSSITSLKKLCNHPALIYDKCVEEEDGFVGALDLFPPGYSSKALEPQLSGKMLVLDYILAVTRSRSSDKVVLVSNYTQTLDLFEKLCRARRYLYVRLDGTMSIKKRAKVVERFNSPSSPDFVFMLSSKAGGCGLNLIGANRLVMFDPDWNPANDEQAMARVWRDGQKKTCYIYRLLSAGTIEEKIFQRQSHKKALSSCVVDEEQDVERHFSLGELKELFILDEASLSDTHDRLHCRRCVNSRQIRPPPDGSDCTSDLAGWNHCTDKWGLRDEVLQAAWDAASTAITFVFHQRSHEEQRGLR
PREPL confirm = human PREPL inhibition, confirmation; shares compounds with PREPL inhibitor; recombinant PREPL, fluorescence polarization activity probe; inhibition, % at 5.96 µM; 2,000 tested, 67% active;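 also: 0% = protein with DMSO and 100% = wells lacking protein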
The depositor's hits bear a star; . = not tested or not shown. Rule as the data show it, unless noted: active = inhibition above about 43%; inactive = the rest.

SMILES	UBC13 polyUb	MIN6 prolif	RAD52 inh	DNA FID counter	PREPL inhibitor	RAD54 branch	PREPL confirm
O=C(CN(c1ccc(F)cc1)S(=O)(=O)c1ccc2c(c1)OCCO2)NCc1ccccc1	8	0	.	-6	-11	8	.
Cc1ccc(C2=CC(c3ccc(N(C)C)cc3)n3nnnc3N2)cc1 (stereo not given)	-6	-6	-68	-15	59*	-23	54*
C[C@@H]1CCCCO[C@H](CN(C)C(=O)Nc2ccc(F)cc2)[C@@H](C)CN([C@H](C)CO)C(=O)c2cc(NC(=O)Nc3ccc4c(c3)OCO4)ccc2O1	.	.	22	.	.	12	.
Cc1ccccc1S(=O)(=O)N1CCCCN2[C@@H](CO)[C@H](c3ccc(C#CCN(C)C)cc3)[C@@H]2C1	.	.	.	.	.	-1	.
CCOC(=O)c1c(C)n(CC(O)c2ccccc2)c2ccc(O)cc12 (stereo not given)	11	0	.	-18	171*	.	6
CN(C)c1ccc(N=C/C=C2\N(C)c3ccccc3C2(C)C)cc1	-188	-4	.	3	70*	9	68*
Cc1nn(C)c2ncc(C(=O)c3ccccc3O)cc12	0	0	-20	-12	-4	1	.
CCN(CCCNC(=O)C1c2ccccc2C(=O)N(CCOC)C1c1ccc(F)cc1)Cc1ccccc1 (stereo not given)	-5	-3	-15	9	49*	6	17
C/C=C/c1ccc([C@H]2[C@@H](CO)N(C(=O)CC)C23CN(C(=O)c2ccccc2)C3)cc1	.	.	5	.	.	.	.
c1ccc(-c2nc3ccccc3[nH]2)cc1	-16	-4	-18	0	5	-14	.
Cc1c(C(=O)N2CCN(Cc3ccc4c(c3)OCO4)CC2)sc2ncnc(N3CCN(c4ccccc4F)CC3)c12	29	-6	-8	-37	48*	-4	44*
COc1cc(/C=C2\C(=N)N3N=C(S(C)(=O)=O)SC3=NC2=O)ccc1OC(=O)c1ccco1	-18	-2	-80	-5	61*	-15	85*
CCCNC(=O)N1C[C@H](O)COC[C@@H]2O[C@H](CC(=O)N3CCOCC3)CC[C@H]21	.	.	-4	.	.	2	.
CN1[C@@H]2c3ccc(/C=C/c4ccccc4)c(=O)n3C[C@@H]2[C@@H](CO)[C@@H]1C(=O)NC1CCC1	.	.	.	.	.	8	.
C[C@@H]1CN([C@@H](C)CO)C(=O)c2cc(NS(=O)(=O)c3cn(C)cn3)ccc2O[C@@H](C)CCCCO[C@@H]1CN(C)C(=O)NC1CCCCC1	.	.	-11	.	.	-1	.
Cn1c(NC(=O)C[n+]2cc(-c3ccc(Cl)c(Cl)c3)n3c2CCC3)cc(=O)n(C)c1=O	-24	0	.	9	60*	.	51*
Cc1cc(C)nc(NC(=NCCc2c[nH]c3ccccc23)NC(=O)Nc2ccccc2)n1	-7	-4	.	-1	23	6	.
COC(=O)CCCC1=CC2=CC(=O)C(C)(OC(=O)c3cccs3)C(=O)C2=CN1CCc1c[nH]c2ccccc12 (stereo not given)	-56	-5	-10	.	45*	2	22
O=C(Nc1ccc(NC(=O)N2CCN(c3ccccc3O)CC2)cc1)N1CCN(c2ccccc2O)CC1	0	-3	-19	-44	56*	0	52*
C[C@H](CO)N1C[C@H](C)[C@@H](CN(C)Cc2ccncc2)Oc2c(NS(=O)(=O)c3ccc(Cl)cc3)cccc2C1=O	12	-2	-1	.	48*	-3	45*
CN(CC(=O)Nc1ccc(Cl)cc1)C(=O)c1cccc(S(=O)(=O)N2CCN(Cc3ccccc3)CC2)c1	2	-6	-18	.	55*	-6	68*
O=C1Nc2cc(C(=O)NCCCN3CCCC3)ccc2S/C1=C/c1ccccc1F	36	-4	26	27	-5	10	.
C[C@H](NC(=O)C[C@@H]1CC[C@H]2[C@@H](COC[C@@H](O)CN2C(=O)Nc2ccccc2)O1)c1ccccc1	.	.	-7	.	.	-15	.
Cc1ccccc1NC(=O)CN1C(=O)NC(C)(c2ccc3c(c2)OCO3)C1=O (stereo not given)	5	1	.	-8	18	-9	.
O=C(NCC[C@H]1CC[C@H](NS(=O)(=O)Cc2ccccc2)[C@H](CO)O1)C1CCOCC1	.	.	-1	.	.	-5	.
SMILES	UBC13 polyUb	MIN6 prolif	RAD52 inh	DNA FID counter	PREPL inhibitor	RAD54 branch	PREPL confirm
O=C1C(Cl)=C(N2CCN(c3ccccc3[N+](=O)[O-])CC2)C(=O)c2ccccc21	.	.	-5	10	58*	0	44*
COc1ccc(N=Cc2nc(-c3ccco3)oc2O)cc1	-1	0	.	-1	18	10	.
COc1ccc(-n2c(C)cc(-c3csc(N)n3)c2C)cc1	6	-5	.	-1	43*	6	28
N#Cc1cccc(NC(=O)CSc2nnc(C3CC3)n2C2CC2)c1	3	2	-10	.	76*	-10	2
C[C@@H]1CN([C@@H](C)CO)C(=O)Cc2cc(NC(=O)Cn3cnnn3)ccc2O[C@H]1CN(C)Cc1ccc(Cl)c(Cl)c1	.	.	17	.	.	-8	.
NC(=O)C1CC(=O)N(c2ccc(OCc3ccc(Cl)cc3Cl)cc2)C1 (stereo not given)	0	-3	-13	-4	47*	5	43
CC(=O)N1CCN(c2ccc(NCc3cccc4ccccc34)cc2)CC1	-5	-3	0	-26	78*	-2	62*
Cn1cccc1Cc1nnc(SCC(=O)N2CCN(c3ccccc3)CC2)n1-c1ccc(F)cc1	9	-3	.	-50	49*	4	37
CN1C(=O)c2cc(NC(=O)c3ccc(C(F)(F)F)cc3)ccc2OC[C@@H]2O[C@@H](CC(=O)O)CC[C@@H]21	.	.	1	.	.	8	.
O=c1c2c3c(sc2nc(NCCO)n1CCc1ccccc1)CCCCC3	7	-5	.	-10	164*	2	40
CCN1C(=O)[C@H]2[C@@H](c3ccc(-c4ccc(Cl)c(Cl)c4)cc3)N[C@@](C)(C(=O)OC)[C@H]2C1=O	12	-5	0	.	46*	-12	43
Cc1ccc(Nc2nc(N/N=C/c3c[nH]c4ccccc34)nc(N3CCOCC3)n2)cc1	23	-3	3	-19	44*	.	60*
O=C(C[C@H]1CC[C@@H]2[C@H](COC[C@@H](O)CN2Cc2ccc(F)cc2)O1)N1CCc2ccccc2C1	.	.	29	.	.	-1	.
COc1cccc(NC(=O)N[C@@H]2CC[C@@H](CC(=O)N3CCOCC3)O[C@H]2CO)c1	.	.	-1	.	.	-3	.
CCNC(=O)C[C@H]1CC[C@H]2[C@@H](COC[C@@H](O)CN2C(=O)Nc2ccc(Cl)c(Cl)c2)O1	.	.	5	.	.	2	.
C/C=C/c1ccc([C@@H]2[C@@H](CO)N(S(C)(=O)=O)C23CN(C(=O)CC)C3)cc1	.	.	-7	.	.	.	.
Nc1cc(F)ccc1N1CCCCCC1	1	-5	40	2	43*	2	26
Cc1ccccc1-c1cnc2c(c1)C(=O)N([C@@H](C)CO)C[C@@H](C)[C@@H](CN(C)C(=O)c1ccncc1)O2	.	.	4	.	.	-1	.
Cc1noc(C)c1S(=O)(=O)N(C)C[C@H]1Oc2ccc(NS(=O)(=O)c3cccs3)cc2C(=O)N([C@@H](C)CO)C[C@H]1C	.	.	-2	.	.	14	.
